Molecules are shown by their SMILES. Several values for one entry are separate records, joined by “and”; a condition that tells them apart may be missing. Equal entries are not always repeated.

For the test, the target named is 5'-AMP-activated protein kinase catalytic subunit alpha-2 (Homo sapiens) (UniProt P54646). To be noted: at 1 µM.
5'-AMP-activated protein kinase catalytic subunit alpha-2 (Homo sapiens), sequence (P54646 whole entry, looked up): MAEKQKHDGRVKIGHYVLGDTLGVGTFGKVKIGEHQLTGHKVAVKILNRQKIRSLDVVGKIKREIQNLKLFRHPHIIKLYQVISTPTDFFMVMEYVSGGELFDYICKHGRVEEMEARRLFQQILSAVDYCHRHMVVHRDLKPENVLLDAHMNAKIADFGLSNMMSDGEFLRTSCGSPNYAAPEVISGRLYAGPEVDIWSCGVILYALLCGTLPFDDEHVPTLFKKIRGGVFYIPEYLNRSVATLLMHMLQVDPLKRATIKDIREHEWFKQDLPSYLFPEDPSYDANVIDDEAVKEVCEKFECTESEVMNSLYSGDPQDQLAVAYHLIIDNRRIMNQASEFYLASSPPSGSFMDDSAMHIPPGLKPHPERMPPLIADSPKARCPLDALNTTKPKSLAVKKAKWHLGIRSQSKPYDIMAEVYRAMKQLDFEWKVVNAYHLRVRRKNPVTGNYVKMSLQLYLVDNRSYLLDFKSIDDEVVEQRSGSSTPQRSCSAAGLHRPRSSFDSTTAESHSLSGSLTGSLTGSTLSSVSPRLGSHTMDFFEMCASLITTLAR
Regarding `COc1cccc(-n2ncc3c(N/N=C/c4ccc(C(=O)NCCN(C)C)cc4)ncnc32)c1`, the inhibition (in general, the change of the read-out against control, counted positive when it falls) turned out to be 14.5%.
As to `CS(=O)(=O)Nc1ccc(-c2cc(-c3ccccc3)cc(C(N)=O)c2N)cc1`, the inhibition is 1.49%.
The figure for `CCn1c(-c2nonc2N)nc2cncc(C(=O)NCCNC)c21` is 4.46%; for `NS(=O)(=O)c1ccc(N/N=C2\C(=O)Nc3cccc(CCc4ccncc4)c32)cc1` it is 11.6%.
On to `CCOc1ccc2c(-c3ccnc(Nc4cc(OC)cc(C(F)(F)F)c4)n3)cnn2n1`, for which the inhibition came out at 3.94%.
Take `Cc1ccc(-c2cc3c(NC(=O)C4CC4)ncnc3o2)cc1`: the inhibition amounted to 5.09%.
The result for `COc1cc2c(cc1Nc1nc(Nc3cccc(F)c3C(N)=O)c3cc[nH]c3n1)N(C(=O)CN1CCN(C(C)C)CC1)CC2` reads 3.18%.
The figure for `Nc1ncnc2occ(-c3ccc(NC(=O)Nc4cc(C(F)(F)F)ccc4F)cc3)c12` is 0.27% and -2.18%; for `CN1CCN(Cc2ccc(-c3cc4ncnc(Nc5ccc(OCc6cccc(F)c6)c(Cl)c5)c4s3)o2)CC1` it is 4.56% and 5.82%.
As for `NC(=O)c1ccc2c(-c3ccnc(NCCCO)n3)c(-c3ccc(F)cc3)nn2c1`, the inhibition was found to be 4.65%.
Turning to `CN1CCC(n2cnc(-c3ccc(F)cc3)c2-c2ccnc(NCCO)n2)CC1`, the inhibition came to 3.88%.
`O=C(O[C@H]1CN[C@H](C#Cc2cc3ncnc(Nc4ccc5c(cnn5Cc5ccccc5)c4)c3s2)C1)N1CCOCC1`: the inhibition was 3.11%.
For `Cc1c2ccc(N(C)c3ccnc(Nc4cccc(S(N)(=O)=O)c4)n3)cc2nn1C`, the inhibition is 5.34%.
Consider `CNC(=O)c1cncc(/C=C/c2ccccc2C)c1`, for which the inhibition stood at 6.66%.
Consider `COc1ccc(Nc2ncc(-c3ccccc3)o2)cc1OC`, for which the inhibition worked out at 14.5%.
Regarding `CS(=O)(=O)CCNCc1ccc(-c2ccc3ncnc(Nc4ccc(OCc5ccccc5)cc4)c3c2)o1`, the inhibition is 4.61%.
Consider `CCCNc1cccc(-n2ncc3c(N/N=C/c4ccncc4)ncnc32)c1`, for which the inhibition came out at 2.07%.
The figure for `COc1c(C(N)=O)cc(-c2ccc(Cl)cc2)cc1-c1ccc(S(N)(=O)=O)cc1` is 3.24%.
In the case of `COc1cccc(Nc2nccc(-c3cnn4ncccc34)n2)c1`, the inhibition came out at 7.99%.
With `CN(c1ccc(NC(=O)NCCN2CCOCC2)cc1)c1ccnc(Nc2ccc(CS(C)(=O)=O)cc2)n1`, the inhibition was determined as 4.4%.
For the molecule `COc1ccc(-c2nn3ncccc3c2-c2ccnc(Nc3ccc(F)c(F)c3)n2)cc1`, the inhibition is 6.49%.
With `COc1cc(N2CCN(C(C)C)CC2)ccc1Nc1nc(Nc2cccc(F)c2C(=O)O)c2cc[nH]c2n1`, the inhibition worked out at 2.95%.
On to `CC(C)c1ccc(-c2cc(-c3c[nH]nc3-c3ccccn3)ccn2)cc1`, for which the inhibition stood at 2.31%.
With `CS(=O)(=O)Nc1ccc(-c2ccc3c(NC(=O)C4CC4)n[nH]c3c2)cc1`, the inhibition stood at 40%.
In the case of `Cn1c(-c2nonc2N)nc2cnccc21`, the inhibition stood at 4.41%.
The figure for `CS(=O)(=O)CCNCc1ccoc1-c1ccc2ncnc(Nc3ccc(OCc4ccccc4)cc3)c2c1` is 1.14%; for `O=C(O[C@H]1CN[C@H](C#Cc2cc3ncnc(Nc4ccc5c(ccn5Cc5cc(F)ccc5F)c4)c3s2)C1)N1CCOCC1` it is 3.87%; for `Nc1nccc(-c2c(-c3ccc(F)cc3)ncn2C2CCNCC2)n1` it is -2.2% and 1.34%.
Consider `COC(=O)Nc1nc2cc(Oc3ccc(NC(=O)Nc4ccccc4)cc3)ccc2[nH]1`, for which the inhibition worked out at 0.9%.
The figure for `CNC(=O)c1ncccc1Nc1nc(Nc2cc3c(cc2OC)CCCN3C(=O)CN(C)C)nc2[nH]ccc12` is 8.1%; for `O=C(Nc1n[nH]c2nnc(-c3cccnc3)cc12)C1CC1` it is 0.41%.

(Values after ChEMBL document CHEMBL1961873, “Compounds: GSK PKIS; Assays: Nanosyn kinase panel” (2012).)
